# Measured values as given in PubChem BioAssay AID2069 (Sanford-Burnham Center for Chemical Genomics, 2009).
# Hit rate of the full screen: of about 1,200 compounds, about 210 (18%) were called active. These entries were drawn from the full list. Values without a mark were called inactive. No stated cut-off is given here; in the data, active means inhibition above about 30%; inactive means the rest.
# Assay: fluorescence readout artefact check – biochemical, HTRF, uHTS, artefact control for SUMOylation inhibitor project, confirmation (AID 2069)
# Details: HTRF interference counterscreen, at 35 µM, active compounds read high
row,SMILES,inhibition
1,Oc1cccc(C=NCc2ccccc2)c1O,-0.8%
2,CC(NC(=O)Nc1ccc(O)cc1)(C(F)(F)F)C(F)(F)F,1.45%
3,CN(C)C=Nc1ccc2nc3c(cc2c1)[nH]c1ccccc13,53.9% (active)
4,Cc1ccccc1C(=O)Nc1cccc(C(=O)N/N=C/c2cc(Cl)cc([N+](=O)[O-])c2O)c1,-53.5%
5,COc1cc(/C=C(\C#N)C(=O)Nc2cccc(C(=O)O)c2)ccc1OCc1ccc(Cl)cc1,19.7%
6,O=S(=O)(Nc1ccc(O)c2ccccc12)c1cccs1,-16.9%
7,CC(C)(C)c1cnnn1-c1cccc([N+](=O)[O-])c1,6.3%
8,COc1ccc(C2=NN(C(=O)CCCC(=O)O)C(c3cn(-c4ccccc4)nc3-c3ccccc3)C2)cc1 (configuration not stated),4.9%
9,Cc1cc(C)c(S(=O)(=O)/N=C2/C=C(SCC(=O)O)C(=O)c3ccccc32)cc1C,-10.7%
10,O=C(CSc1nnc(-c2ccco2)c(-c2ccco2)n1)c1ccccc1,9%
11,N=c1c(S(=O)(=O)c2ccc(Br)cc2)cc2c(=O)n3ccccc3nc2n1Cc1ccco1,-13.2%
12,Cn1c(=O)cc(C(=O)N/N=C/c2ccc(Cl)cc2)[nH]c1=O,-5.8%
13,COc1ccc2c(c1)CC/C(=C\Nc1ccc3c(c1)OCO3)C2=O,-3.55%
14,COc1ccc(NC(=S)Nc2ccc3nsnc3c2)cc1,15.8%
15,Cc1c(C(=O)O)c(C(=O)O)nc2ccc(N3CCOCC3)cc12,7.75%
16,Cc1cccn2c(=O)c3cc(C#N)c(=NC(=O)c4ccco4)n(Cc4ccco4)c3nc12,23.1%
17,COc1ccc(C(=O)Nc2nc3c(s2)Cc2cc(OC)ccc2-3)cc1,5.45%
18,Cc1ccc(C)c(-c2nc3ccc(N)cc3[nH]2)c1,57% (active)
19,COc1ccc(-c2ccc(C(c3c(C)[nH][nH]c3=O)c3c(C)[nH][nH]c3=O)o2)c([N+](=O)[O-])c1,1.45%
20,CCOC(=O)c1nn(-c2ccc3c(c2)CCN3C(C)=O)cc1O,48.8% (active)
21,CC(=O)Nc1ccc(S(=O)(=O)Nc2nc3ccccc3nc2Nc2ccc3ccccc3c2)cc1,18.6%

row,SMILES,inhibition
1,O=C(COC(=O)c1cc(NS(=O)(=O)c2cccs2)ccc1O)Nc1cc(Cl)ccc1Cl,13.8%
2,CCOc1cc(C2c3c(oc4ccccc4c3=O)C(=O)N2c2nccs2)ccc1O (configuration not stated),-2.15%
3,Cc1ccc(N2CCN(Cc3ccccc3)CC2=O)c(C)c1,-6.45%
4,COc1ccc(/C=C2/C(=O)N(c3ccccc3)N=C2C)cc1OC,-0.35%
5,N#Cc1c2ccc(OCC(N)=O)cc2n2ccccc12,35.8% (active)
6,COc1ccccc1NC(=O)c1sc2ncn(CC(=O)Nc3ccccc3)c(=O)c2c1C,4.35%
7,CCOc1ccc(N2C(=O)c3ccc(C(=O)OCC(=O)N(CC)C4CCS(=O)(=O)C4)cc3C2=O)cc1 (configuration not stated),-4.1%
8,N#Cc1c(N)nc2c(c1-c1ccc3c(c1)OCO3)CCc1ccccc1-2,13.8%
9,Cc1ccc(S(=O)(=O)n2ccc(OC(=O)c3cccs3)n2)cc1,0.25%
10,O=C(O)/C=C/c1cn(-c2ccccc2)nc1-c1cc2ccccc2o1,41.2% (active)
11,CN(c1ccccc1)c1ccc(/C=C(\CCC(=O)O)c2nc3ccccc3s2)cc1[N+](=O)[O-],7.85%
12,Cn1cc2ccc(N)cc2n1,2.15%
13,NC(=O)C1CCN(C2=C(NS(=O)(=O)c3ccccc3)C(=O)c3ccccc3C2=O)CC1,-13.8%
14,O=C(CC1S/C(=N/N=C/C=C/c2ccccc2)NC1=O)Nc1ccc(Cl)c(Cl)c1 (configuration not stated),-11.6%
15,CCc1ccc(S(=O)(=O)/N=C2\C=CC(=O)c3ccccc32)cc1,7.75%
16,CCOC(=O)N1CCN(C2=C(NS(=O)(=O)c3ccc(C)cc3)C(=O)c3ccccc3C2=O)CC1,-12.7%
17,O=C1N(c2ccc(Cl)c(Cl)c2)CN(Cc2ccccc2)CN1n1cnnc1,13.3%
18,O=c1c2cc(N3CCOCC3)ccc2[nH]c(=S)n1Cc1ccccn1,56.3% (active)
19,Nc1nnc(-c2cc3c(ccc4ccccc43)oc2=O)s1,30.1% (active)
20,O=C1N/C(=N/N=C/c2ccccc2O)SC1Cc1ccc(F)cc1 (configuration not stated),64% (active)
21,Oc1ccc(NCc2cccc(OCc3ccccc3)c2)cc1,-19.4%
